# Measurements taken from PubChem BioAssay (NCI).
# The panel holds about 83,000 compounds, 20% with a hit somewhere; the sample as a whole holds those more often.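 Step 1: grow cells in 96-well plates. Step 2: add test compound at a single concentration. Step 3: incubate 48 h. Step 4: record percent growth.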 Values without a mark were called inactive. The source made the active and inactive calls. How the source made its calls: active means growth percent below 10; inactive means the rest.
# Experiments:
# Assay in all cases: NCI-60 one-dose screen, 48 h (100 = growth as untreated, 0 = no growth, -100 = all killed)
# Settings in all cases: 10 µM unless noted
# NCI-H23 lung = test system: NCI-H23 lung
# NCI-H226 lung = test system: NCI-H226 lung
# NCI-H322M lung = test system: NCI-H322M lung
# HOP-62 NSCLC = test system: HOP-62 NSCLC
# NCI-H460 lung = test system: NCI-H460 lung
# HOP-92 NSCLC = test system: HOP-92 NSCLC
# NCI-H522 lung = test system: NCI-H522 lung
# A549/ATCC NSCLC = test system: A549/ATCC NSCLC
# 786-0 renal = test system: 786-0 renal
# COLO 205 colon = test system: COLO 205 colon
# DU-145 prostate = test system: DU-145 prostate
# K-562 leukemia = test system: K-562 leukemia
# MALME-3M melanoma = test system: MALME-3M melanoma
# MDA-MB-231 breast = test system: MDA-MB-231 breast
# RXF 393 renal = test system: RXF 393 renal
# SF-268 CNS = test system: SF-268 CNS
# SF-295 CNS = test system: SF-295 CNS
# SF-539 CNS = test system: SF-539 CNS
# UACC-257 melanoma = test system: UACC-257 melanoma
# M14 melanoma = test system: M14 melanoma
Structure (SMILES),growth (NCI-H23 lung) [%],growth (NCI-H226 lung),growth (NCI-H322M lung),growth (HOP-62 NSCLC),growth (NCI-H460 lung),growth (HOP-92 NSCLC),growth (NCI-H522 lung),growth (A549/ATCC NSCLC),growth (786-0 renal),growth (COLO 205 colon),growth (DU-145 prostate),growth (K-562 leukemia),growth (MALME-3M melanoma),growth (MDA-MB-231 breast),growth (RXF 393 renal),growth (SF-268 CNS) [%],growth (SF-295 CNS),growth (SF-539 CNS),growth (UACC-257 melanoma),growth (M14 melanoma)
O=C(Cn1cncn1)Nc1ccc(-c2nc3ccccc3s2)cc1,87.5,75%,101%,102%,97%,93.5%,87.5%,88.1%,95.6%,107%,94.5%,85.8%,100%,96.5%,125%,97.1,91.9%,108%,102%,111%
COc1cc2c(Oc3ccc4[nH]c(C)cc4c3F)ncnc2cc1OCCCN1CCCC1,84,57.3%,93%,79.8%,96.7%,95.9%,88.3%,84.5%,84.6%,88.9%,96.8%,71.2%,101%,104%,74.7%,72.2,97.7%,45.2%,98.8%,92.8%
O=C(Cn1ccc2ccccc21)Nc1ccc(-c2nc3ccccc3s2)cc1,94,102%,98.8%,103%,105%,105%,102%,98.3%,103%,101%,101%,103%,108%,108%,113%,96.6,103%,102%,100%,108%
COC1CCC(N2C(=O)CNc3ncc(-c4ccc(C(C)(C)O)nc4)nc32)CC1 (stereo not given),15.8,8.08% (active),-5.65% (active),5.54% (active),12.4%,-12% (active),-10.3% (active),2.75% (active),6.56% (active),-7.31% (active),4.44% (active),4.22% (active),-17.6% (active),14.2%,-28.5% (active),18.5,-15.4% (active),-21.9% (active),-15.8% (active),2.03% (active)
NC1=Nc2cc(OCCCN3Cc4ccccc4C3)c(OCC3CC3)cc2C12CCCC2,77.2,80.7%,91.6%,77%,69.8%,40.7%,39.7%,64.4%,55.6%,-62.5% (active),78.6%,-8.16% (active),-58.3% (active),36.2%,60.6%,74.1,64.6%,49.2%,-47.2% (active),-70.2% (active)
CCCCCCCCCNCCCCCCCCC,40.4,69.6%,113%,76.3%,103%,8.18% (active),-3.05% (active),99.3%,66.5%,-92.8% (active),76.5%,5.9% (active),18.4%,66.3%,50.5%,79.8,66.6%,56.7%,67.2%,-48.6% (active)
CCN1CCN(Cc2ccc(NC(=O)Nc3nc(-c4cc(OC)c(OC)c(OC)c4)cs3)cc2C(F)(F)F)CC1,37.6,56.8%,63%,49.9%,-1.08% (active),54.4%,55.9%,26.1%,-50.9% (active),-68.4% (active),38.7%,-9.87% (active),-49.8% (active),-13.8% (active),22.6%,34.8,-38% (active),-6.61% (active),-13.1% (active),-78.6% (active)
CC/C(=C(\c1ccc(OCCN2CCCCCCC2)cc1)c1ccc(OC(=O)C2CCCCC2)cc1)c1ccc(Cl)cc1,99.4,100%,80.9%,102%,106%,90.3%,89.4%,104%,104%,123%,108%,84.8%,94.1%,93.3%,110%,94.7,104%,102%,87.3%,91.1%
